HCV inhibitor – inhibitors of hepatitis C virus infection. 3.4% of 340,000 active. AID 651820. Potency, µM (series often up to 41.8 µM), most hits filed as inhibitors. Huh7.5.1 HCVcc-Cre infection, luciferase reporter, 44 h
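Whole-lifecycle infectious HCVcc-Cre system; cells 1,000/well, compound then virus (~0.5 moi) added 4 h after plating, 44 h culture. Luciferase read 15 sec following 15 min substrate incubation, room temp.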
Pf growth 96h – P. falciparum growth inhibition at 96 hour, primary screen for plastid delayed-death inhibitors; P. falciparum luciferase reporter growth, 96 h; Potency, µM (highest dose often 28.7 µM), usual class: inhibitors; 6.9% of 320,000 active
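Cell-based qHTS: luciferase-tagged P. falciparum in erythrocytes (2% hematocrit, 0.05% parasitemia final) incubated with compounds for 96 hours, 37 C, 5% CO2; luciferase detection reagent then added and luminescence measured.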
LASV entry inh – Lassa virus entry inhibition | 1.2% of 300,000 active | Potency, µM (top dose mostly 37.9 µM), hits mostly inhibitors | Lassa virus pseudotype entry inhibition, cell reporter; calls by dose curve; tested in HEK293 cells; note: nearly all actives have a fitted effect of over 50% in size
Marburg entry inh – Marburg virus entry inhibition. Marburg virus pseudotyped entry inhibition, cell reporter. Potency, µM (top dose mostly 37.8 µM), most hits filed as inhibitors. 1.8% of 300,000 active; calls by dose curve; tested in HEK293 cells
Pf growth 48h – P. falciparum growth inhibition at 48 hours (one generation); P. falciparum luciferase growth in erythrocytes, 48 h; Potency, µM (titrated, usually from 28.7 µM), hits mostly inhibitors; 5.9% of 310,000 active
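Luciferase-expressing P. falciparum in infected erythrocytes (2% hematocrit, 0.1% parasitemia final) in RPMI 1640/0.5% Albumax were exposed to compound for 48 hours at 37 C, 5% CO2; growth read as luminescence.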
HCMV antiviral – blocks human cytomegalovirus replication; HFF cells, HCMV-luciferase reporter, 72 h; active compounds read low; activity change, negative = inhibition, % at 57.5 µM; 4.5% of 410,000 active; AID 1259415; in the data active = activity change below about -60%; inconclusive = no clear call, values can overlap the other calls; inactive = above about -39%
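Luciferase read-out from HCMV-luciferase-infected HFFs (MOI 1 PFU/cell) 72 h post infection at 37C; compounds added after 16 h cell attachment; activity normalized between buffer-only basal and Salinomycin (10uM) inhibitor controls.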
Hits are given with their value; [ ] = dose if it differs, or a comment. Compounds with a hit are over-represented: about 14% of the library has one in this group of screens. Unless noted, calls come from the whole dose curve; as a rule, active = well fitted inhibition curve with a large enough effect; inconclusive = small, poorly fitted or top-dose-only effect, or another doubt; inactive = no such curve, though single readings can be large or run the other way.

Nc1ccc(S(=O)(=O)Nc2nccs2)cc1N=Nc1ccccc1[N+](=O)[O-] was read as HCV inhibitor inactive, LASV entry inh inactive, Marburg entry inh inactive and HCMV antiviral inactive.
Screening CCCCOC(=O)c1ccc(Nc2nc3ccc(C)cc3n3cnnc23)cc1 returned Marburg entry inh inconclusive and HCMV antiviral inactive.
CCC(C(=O)NCC1CCCO1)N(Cc1ccccc1)C(=O)CNS(=O)(=O)c1ccccc1 (stereo not given) was read as HCV inhibitor inactive, Pf growth 96h inactive, LASV entry inh inactive, Marburg entry inh inactive, Pf growth 48h inactive and HCMV antiviral inactive.
For COc1cccc(-c2nnn(CC(=O)N(C3CCCCC3)C3CCS(=O)(=O)C3)n2)c1 (stereo not given) the results were HCMV antiviral inactive.
For Cc1nn(CCC#N)c(NC(=O)c2ccc(Cl)cc2Cl)c1P(=O)(Nc1ccc([N+](=O)[O-])cc1)N1CCOCC1 (stereo not given) the results were HCV inhibitor inactive, LASV entry inh inactive, Marburg entry inh inconclusive, Pf growth 48h 8.3µM and HCMV antiviral inactive.
COc1ccc(-c2coc3cc(OC4OC(CO)C(O)C(O)C4O)ccc3c2=O)cc1 (stereo not given) was read as HCV inhibitor inactive, Pf growth 96h 11.7µM, Pf growth 48h inactive and HCMV antiviral inactive.
COc1cc2c(cc1OC)/C(=C/C(=O)c1ccc(C)cc1)NCC2 was read as HCV inhibitor inactive, Pf growth 96h inconclusive, LASV entry inh inactive, Marburg entry inh inconclusive, Pf growth 48h inconclusive and HCMV antiviral inactive.
`COC(CN(C(=O)CCl)C(C(=O)NC1CCCCC1)c1ccc(Cl)cc1)OC` (stereo not given) gave HCV inhibitor inactive, Pf growth 96h 2.9µM, LASV entry inh inactive, Marburg entry inh inconclusive, Pf growth 48h inconclusive and HCMV antiviral inactive.
For CCN(C(=O)COC(=O)c1cccc(S(=O)(=O)N(C)C)c1)c1c(N)n(Cc2ccccc2)c(=O)[nH]c1=O the results were HCV inhibitor inactive and HCMV antiviral inconclusive.
`Cc1cccc(NC2=NC3(CCCCC3)N=C(N)N2)c1` gave HCV inhibitor inactive, LASV entry inh inactive, Marburg entry inh inconclusive and HCMV antiviral inactive.
Screening CC(C)S(=O)(=O)c1csc(NC(=O)Nc2cc(Cl)ccc2Cl)c1Cl returned HCV inhibitor 12.6µM, Pf growth 96h inconclusive, LASV entry inh inconclusive, Marburg entry inh inconclusive, Pf growth 48h inconclusive and HCMV antiviral inactive.
Cc1c(C(=O)N(C)c2ccccc2)sc2nc(-c3ccc(F)cc3)cn12 was read as LASV entry inh inactive and HCMV antiviral inactive.
CCOC(=O)c1cnc2c(OC)cccc2c1N1CCN(c2ccccc2OC)CC1 was read as HCV inhibitor inconclusive, Pf growth 96h inactive, LASV entry inh inconclusive, Marburg entry inh inconclusive, Pf growth 48h 7.4µM and HCMV antiviral inactive.
`O=C(C[C@@H]1CC[C@@H]2[C@H](COC[C@H](O)CN2C(=O)Nc2ccc(F)cc2)O1)NCCc1ccncc1` gave HCMV antiviral inactive.
CCN(CC)S(=O)(=O)c1ccc(N/N=C/c2ccccc2OCC(=O)O)c([N+](=O)[O-])c1 was read as HCV inhibitor inactive, Pf growth 96h 1.7µM, LASV entry inh inactive, Marburg entry inh inactive, Pf growth 48h 10µM and HCMV antiviral inactive.
For C=CCn1c(SCC(=O)/C(C#N)=C(\C)N)nc2sc(CC)cc2c1=O the results were HCV inhibitor inconclusive, Pf growth 96h 10µM, LASV entry inh inconclusive, Marburg entry inh inconclusive, Pf growth 48h inconclusive and HCMV antiviral inactive.
Screening COc1ccc(C2=CC(c3c(C)nn(-c4ccccc4)c3Cl)n3nnnc3N2)cc1OC (stereo not given) returned HCV inhibitor 11.2µM, Pf growth 96h inconclusive, LASV entry inh inconclusive, Marburg entry inh inconclusive, Pf growth 48h 2.33µM and HCMV antiviral inconclusive.
For CCc1ccccc1N(CC(=O)N1CCCC1)S(C)(=O)=O the results were HCV inhibitor inactive, Pf growth 96h 10.4µM, Pf growth 48h inactive and HCMV antiviral inactive.
Cc1nn(-c2ccccc2)c(C)c1/C=N/NC(=O)c1ccc(F)cc1 was read as HCV inhibitor inconclusive and HCMV antiviral inactive.
Screening NC(=S)NN=C(Cc1ccccc1)Cc1ccccc1 returned HCV inhibitor inconclusive, Pf growth 96h inconclusive, LASV entry inh inconclusive, Marburg entry inh inconclusive, Pf growth 48h inconclusive and HCMV antiviral -70.2.
CC(C)(C)OC(=O)N1CCC(c2c(C(=O)N3CCN(c4ncccn4)CC3)cnn2-c2ccc(F)cc2)CC1 was read as LASV entry inh inactive and HCMV antiviral inactive.
`CCN1C(=O)[C@H]2[C@H]3[C@H](O)[C@H](O)C/C(=N\OCC[C@@H]4C=C[C@H](OC(C)=O)[C@@H](COC(C)=O)O4)[C@@H]3CC[C@H]2C1=O` gave Marburg entry inh inactive.
CCc1ccc(NC(=O)c2ccc3c(O)c(S(=O)(=O)c4ccccc4)c(=O)[nH]c3c2)cc1 was read as LASV entry inh inactive and HCMV antiviral inactive.
C/C=N\NC(=O)COc1cc(C)ccc1C was read as HCV inhibitor inactive, Pf growth 96h inactive, LASV entry inh inactive, Marburg entry inh inactive, Pf growth 48h inactive and HCMV antiviral -60.
COc1ccc(Nc2nnc(SCC3CCCCO3)s2)cc1 (stereo not given) was read as HCV inhibitor inactive, Pf growth 96h 13µM, Pf growth 48h 3.7µM and HCMV antiviral inactive.
Nc1nonc1-n1nnc(C(=O)N/N=C/c2ccc3c(c2)OCO3)c1-c1ccccc1 was read as HCV inhibitor inconclusive, Pf growth 96h inconclusive, Marburg entry inh inactive, Pf growth 48h inconclusive and HCMV antiviral -70.
`CCN(C(=O)c1cc2c(s1)-c1ccccc1OC2)c1cc(OC)ccc1OC` gave HCV inhibitor 13µM, Pf growth 96h 12µM, Pf growth 48h inconclusive and HCMV antiviral inactive.
For COc1ccc(C(=O)N2CCN(c3ccc([N+](=O)[O-])c(NCCc4ccc(OC)c(OC)c4)c3)CC2)cc1 the results were HCV inhibitor 1µM, Pf growth 96h 4.65µM, LASV entry inh 4.47µM, Marburg entry inh inconclusive, Pf growth 48h 10.4µM and HCMV antiviral -99.2.
`CSc1nc(N2CCOCC2)c2c3c(sc2n1)CCCC3` gave HCV inhibitor inconclusive, Pf growth 96h inactive, LASV entry inh inactive, Marburg entry inh inactive, Pf growth 48h inconclusive and HCMV antiviral inactive.
`C=CCc1c(C)nc2c(-c3ccccc3)cnn2c1N1CCOCC1` gave HCV inhibitor inactive, Pf growth 96h inactive, LASV entry inh inactive, Marburg entry inh inconclusive, Pf growth 48h inactive and HCMV antiviral inconclusive.
`CCN(CCCNC(=O)c1nn(-c2ccc(OC)cc2)c(=O)c2c1c1ccccc1n2C)c1cccc(C)c1` gave LASV entry inh inactive, Marburg entry inh inactive and HCMV antiviral inactive.
Cc1ccc(-n2c(=O)c3c(C)c(C(=O)N(C)C)sc3n(CC(=O)C(C)(C)C)c2=O)cc1C was read as LASV entry inh inconclusive and HCMV antiviral inactive.
Screening O=C(NC(=S)NNC(=O)c1ccccc1O)c1cccs1 returned HCV inhibitor 8.9µM, Pf growth 96h inactive, LASV entry inh inconclusive, Marburg entry inh inconclusive, Pf growth 48h inconclusive and HCMV antiviral inconclusive.
Screening Cc1ccc(S(=O)(=O)C(C#N)c2nc3ccccc3nc2N2CC(C)OC(C)C2)cc1C (stereo not given) returned HCV inhibitor inactive, Pf growth 96h inconclusive, LASV entry inh inactive, Marburg entry inh inactive, Pf growth 48h 13µM and HCMV antiviral inactive.
For CC(=O)Nc1ccc(N(C)C)cc1[N+](=O)[O-] the results were HCV inhibitor inactive, Pf growth 96h inactive, LASV entry inh inactive, Marburg entry inh inactive, Pf growth 48h 2.6µM and HCMV antiviral inactive.
